# Source: PubChem BioAssay (NCATS)
# Values without a mark were called inactive. Calls come from the whole dose curve; as a rule, active = well fitted curve in the direction sought with a large enough effect; inconclusive = small, poorly fitted or top-dose-only effect, or another doubt; inactive = no such curve, though single readings can be large; an effect the other way counts as inactive or inconclusive.
# Tested on: not listed separately
# Test: qHTS for Inhibitors of Cell Surface uPA Generation: Validation Assay (AID 493164);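 note: RAW 264.7 macrophage cells exposed to compound for 18 h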
# Details: mouse cells, plasminogen activation; series mostly up to 38.3 µM; activity change: at the top concentration
# Summary of the method: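 Compounds are titrated over seven points (2.45 nM–38.3 uM final) onto pre-plated RAW 264.7 cells and incubated for 18 h. Retained intracellular ATP, measured with ATP-Lite, indicates blocked lethal factor entry.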
# Note: 0% is about no effect.
row,Structure (SMILES),activity change
1,CC(=O)[C@@]1(O)CC[C@H]2[C@@H]3CCC4=CC(=O)CC[C@]4(C)[C@H]3CC[C@@]21C,-0.121%
2,CCCCCN(CCCCC)C(=O)C(CCC(=O)O)NC(=O)c1ccc(Cl)c(Cl)c1 (stereo not drawn),0.532%
3,O=C(CCNNC(=O)c1ccncc1)NCc1ccccc1,-0.672%
4,COCCc1ccc(OCC(O)CNC(C)C)cc1 (stereo not drawn),-0.469%
5,c1ccc2c(c1)CCCC2C1=NCCN1 (stereo not drawn),-0.7%
6,Cc1cccc(C)c1NC(=O)C(C)N (stereo not drawn),-0.398%
7,OC(CCN1CCCCC1)(c1ccccc1)C1CCCCC1 (stereo not drawn),-0.741%
8,CCn1ccnc1CC1COc2ccccc2O1 (stereo not drawn),-0.454%
9,CCCN(CCC)C(=O)C(CCC(=O)O)NC(=O)c1ccccc1 (stereo not drawn),1.24%
10,Cc1ccc(S(=O)(=O)NC(=O)NN2CCCCCC2)cc1,-0.189%
11,CCCOc1ccccc1-c1nc2n[nH]nc2c(=O)[nH]1,1.23%
12,NC(=O)c1ncn([C@@H]2O[C@H](CO)[C@@H](O)[C@H]2O)c1O,-0.749%
13,CCc1cccc(N(C)C(N)=Nc2cccc3ccccc23)c1,0.789%
14,C[n+]1cc2c3c(ccc2c2ccc4cc5c(cc4c21)OCO5)OCO3,1.98%
15,Cc1nc2sccn2c(=O)c1CCN1CCC(=C(c2ccc(F)cc2)c2ccc(F)cc2)CC1,1.43%

# Target: Galactokinase (Homo sapiens) (UniProt P51570)
# Sequence (P51570 whole entry, looked up): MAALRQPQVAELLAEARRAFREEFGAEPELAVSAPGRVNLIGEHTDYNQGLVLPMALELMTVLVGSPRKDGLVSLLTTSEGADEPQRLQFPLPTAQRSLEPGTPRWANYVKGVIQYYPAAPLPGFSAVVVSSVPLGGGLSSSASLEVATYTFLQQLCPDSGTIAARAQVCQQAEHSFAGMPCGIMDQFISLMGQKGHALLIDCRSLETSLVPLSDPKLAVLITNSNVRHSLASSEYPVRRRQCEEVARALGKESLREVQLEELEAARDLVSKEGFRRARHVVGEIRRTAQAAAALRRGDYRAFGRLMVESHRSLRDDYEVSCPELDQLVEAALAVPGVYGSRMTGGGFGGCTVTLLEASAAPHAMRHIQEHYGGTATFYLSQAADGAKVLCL
# Test: qHTS Validation Assay for Inhibitors of Human Galactokinase (GALK) (AID 493189)
# Details: purified human GALK enzyme activity, qHTS 7-point titration; series mostly up to 57.5 µM; activity change, negative = inhibition: at the top concentration
# Summary of the method: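 Luminescence from leftover ATP (Kinase-Glo Plus, 10 min) served as read-out after a 1 h room-temperature reaction of 5 nM GALK, 100 uM galactose and 35 uM ATP at pH8.0.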
row,Structure (SMILES),"activity change, negative = inhibition"
1,CC(C)[N+](C)(CCOC(=O)C1c2ccccc2Oc2ccccc21)C(C)C,4.29%
2,CC1=NS(=O)(=O)c2cc(Cl)ccc2N1,-0.411%
3,O=C(O)CN(CCOCCOCCN(CC(=O)O)CC(=O)O)CC(=O)O,-3.6%
4,CCO/C([O-])=N/c1c[n+](N2CCOCC2)no1,3.52%
5,CNCCC(Oc1ccccc1OC)c1ccccc1 (stereo not drawn),-2.36%
6,C[N+](C)(C)CCOC(=O)CCC(=O)OCC[N+](C)(C)C,-3.21%
7,CCCN(CCC)CCc1cccc2c1CC(=O)N2,-0.23%
8,CCN1CCC[C@H]1CNC(=O)c1c(O)c(Cl)cc(Cl)c1OC,0.693%
9,CC(C)COCC(CN(Cc1ccccc1)c1ccccc1)N1CCCC1 (stereo not drawn),2.82%
10,Cc1nc2ccccn2c(=O)c1CCN1CCC(C(=O)c2ccc(F)cc2)CC1,-3.65%
11,CN(C(=O)CCCOc1ccc2[nH]c(=O)ccc2c1)C1CCCCC1,1.14%
12,COCCc1ccc(OCC(O)CNC(C)C)cc1 (stereo not drawn),1.4%
13,c1ccc2c(c1)CCCC2C1=NCCN1 (stereo not drawn),3.86%
14,OC(CCN1CCCCC1)(c1ccccc1)C1CCCCC1 (stereo not drawn),2.73%
15,CCCN(CCC)C(=O)C(CCC(=O)O)NC(=O)c1ccccc1 (stereo not drawn),0.0686%
16,Cc1ccc(S(=O)(=O)NC(=O)NN2CCCCCC2)cc1,0.64%
17,NC(=O)c1ncn([C@@H]2O[C@H](CO)[C@@H](O)[C@H]2O)c1O,3.65%
18,C[n+]1cc2c3c(ccc2c2ccc4cc5c(cc4c21)OCO5)OCO3,-0.457%
